# “And” between values parts separate entries of the source, which are not always exact repeats. Identical values can stand only once. Inconclusive results are not listed. Where a call stands in place of a potency, no number is given. A structure can be active in one record and inactive in another. A number with no mark means an inactive call. The source made the active and inactive calls. Calls follow the shape of the dose curve; as a rule, active = well fitted inhibition curve with a large enough effect; inconclusive = small, poorly fitted or top-dose-only effect; inactive = flat fitted curve, though single readings scatter.
# Key:
# [1] = tested on: P93_24; assay: qHTS profiling for inhibitors of Plasmodium falciparum proliferation (AID 504749); also: potency is read from the fitted curve at half-maximal effect; conditions: P. falciparum in erythrocytes, SYBR Green DNA, 72 h; series mostly up to 28.7 µM
# Procedure, shortened: (§1)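 In a 72 h erythrocytic culture (37 C, humidified, 5% CO2) at 2.5% hematocrit and 0.3% starting parasitemia, compounds were tested; SYBR Green I in detergent lysis buffer stained parasite DNA overnight.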
# [2] = tested on: P94_40; assay: as above; conditions: P. falciparum in erythrocytes, SYBR Green DNA, 72 h; series mostly up to 28.7 µM
# Procedure, shortened: as §1
# [3] = tested on: PAD; assay: as above; conditions: P. falciparum in erythrocytes, SYBR Green DNA, 72 h; series mostly up to 28.7 µM
# Procedure, shortened: as §1
# [4] = tested on: PC15; assay: as above; conditions: P. falciparum in erythrocytes, SYBR Green DNA, 72 h; series mostly up to 28.7 µM
# Procedure, shortened: as §1
# [5] = tested on: PC26; assay: as above; conditions: P. falciparum in erythrocytes, SYBR Green DNA, 72 h; series mostly up to 28.7 µM
# Procedure, shortened: as §1
# [6] = tested on: PC49; assay: as above; conditions: P. falciparum in erythrocytes, SYBR Green DNA, 72 h; series mostly up to 28.7 µM
# Procedure, shortened: as §1
# [7] = tested on: SC27B; assay: as above; conditions: P. falciparum in erythrocytes, SYBR Green DNA, 72 h; series mostly up to 28.7 µM
# Procedure, shortened: as §1
# [8] = tested on: TAB109; assay: as above; conditions: P. falciparum in erythrocytes, SYBR Green DNA, 72 h; series mostly up to 28.7 µM
# Procedure, shortened: as §1
# [9] = tested on: TAB113; assay: as above; conditions: P. falciparum in erythrocytes, SYBR Green DNA, 72 h; series mostly up to 28.7 µM
# Procedure, shortened: as §1
# [10] = tested on: TAB165; assay: as above; conditions: P. falciparum in erythrocytes, SYBR Green DNA, 72 h; series mostly up to 28.7 µM
# Procedure, shortened: as §1
# [11] = tested on: W2; assay: as above; conditions: P. falciparum in erythrocytes, SYBR Green DNA, 72 h; series mostly up to 28.7 µM
# Procedure, shortened: as §1
# [12] = tested on: CRL-7250; assay: Cytotoxic Profiling of Annotated Libraries Using Quantitative High-Throughput Screening (AID 1296008); conditions: Five cell lines viability, CellTiter-Glo ATP luminescence, 48-72 h; max response: stronger effect = lower value; also: potency is read from the fitted curve at half-maximal effect
# Procedure, shortened: (§2)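 Cytotoxicity was measured as CellTiter-Glo ATP luminescence, read after 10 min at room temperature. Compound treatment of the cells lasted 48 or 72 hr at 37 degrees Celsius in a qHTS format.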
# [13] = tested on: HaCat; assay: as above; conditions: Five cell lines viability, CellTiter-Glo ATP luminescence, 48-72 h; max response: stronger effect = lower value
# Procedure, shortened: as §2
# [14] = tested on: KB-3-1; assay: as above; conditions: Five cell lines viability, CellTiter-Glo ATP luminescence, 48-72 h; max response: stronger effect = lower value
# Procedure, shortened: as §2
# [15] = tested on: NIH3T3; assay: as above; conditions: Five cell lines viability, CellTiter-Glo ATP luminescence, 48-72 h; max response: stronger effect = lower value
# Procedure, shortened: as §2
# [16] = tested on: HACAT; assay: qHTS assay to identify novel small-molecules to repurpose for Merkel cell carcinoma treatment (AID 1296009); conditions: MCC and control cell lines, CellTiter-Glo viability, 72 h
# Procedure, shortened: (§3)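 Cell viability measured by CellTiter-Glo following 72 hr compound treatment at 37 degree celsius, with NPC and MIPE libraries tested in 8- and 11-point concentration series.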
# [17] = tested on: MCC-13; assay: as above; conditions: MCC and control cell lines, CellTiter-Glo viability, 72 h; series mostly up to 46 µM
# Procedure, shortened: as §3
# [18] = tested on: MCC-26; assay: as above; conditions: MCC and control cell lines, CellTiter-Glo viability, 72 h; series mostly up to 46 µM
# Procedure, shortened: as §3
# [19] = tested on: HEK293; assay: Cytotoxic Profiling of Annotated Libraries Using Quantitative High-Throughput Screening (AID 1296008); conditions: Five cell lines viability, CellTiter-Glo ATP luminescence, 48-72 h; max response: stronger effect = lower value; also: potency is read from the fitted curve at half-maximal effect
# Procedure, shortened: as §2
# [20] = tested on: HEK293T; assay: qHTS assay to identify novel small-molecules to repurpose for Merkel cell carcinoma treatment (AID 1296009); conditions: MCC and control cell lines, CellTiter-Glo viability, 72 h
# Procedure, shortened: as §3
# [21] = at 44.8 µM (top of the series) unless noted
# Also: nearly all actives have a fitted effect of over 60% in size.
structure (smiles),measurement,setting,value
CCCc1cc(C(N)=S)ccn1,Potency,[1],inactive
same,Potency,[2],inactive
same,Potency,[3],inactive
same,Potency,[4],inactive
same,Potency,[5],inactive
same,Potency,[6],inactive
same,Potency,[7],inactive
same,Potency,[8],inactive
same,Potency,[9],inactive
same,Potency,[10],inactive
same,Potency,[11],inactive
same,outcome,[12],inactive
same,max response,[13],0.608%
same,outcome,[13],inactive
same,max response,[14],-1.25% and 6.29%
same,max response,[15],-7.14% and -4.81%
same,outcome,[16]; [21],inactive
same,Potency,[17],inactive
same,Potency,[18],inactive
N[C@@H](C(=O)N[C@@H]1C(=O)N2C(C(=O)O)=C(Cl)CS[C@H]12)c1ccccc1,Potency,[1],inactive
same,Potency,[2],inactive
same,Potency,[3],inactive
same,Potency,[4],inactive
same,Potency,[5],inactive
same,Potency,[6],inactive
same,Potency,[7],inactive
same,Potency,[8],inactive
same,Potency,[9],inactive
same,Potency,[10],inactive
same,Potency,[11],inactive
same,max response,[12],3.96% and -9.13%
same,outcome,[19],inactive
same,outcome,[13],inactive
same,max response,[14],16.8% and 8.23%
same,outcome,[15],inactive
same,outcome,[16]; at 9.27 µM (top of the series),inactive
same,outcome,[16]; at 44.8 µM (top of the series),inactive
same,outcome,[20]; at 9.27 µM (top of the series),inactive
same,outcome,[20]; at 44.8 µM (top of the series),inactive
same,Potency,[17],inactive
same,Potency,[18],inactive
COc1cc2ncnc(Nc3cccc(Cl)c3)c2cc1OC,Potency,[12],0.187 µM (active)
same,Potency,[19],0.372 µM (active)
same,Potency,[13],16.6 nM (active) and 1.46 µM (active)
same,Potency,[14],16.6 µM (active)
same,Potency,[15],2.09 µM (active)
same,max response,[15],-25%
same,Potency,[17],inactive
same,Potency,[18],inactive
CC1=C(C(=O)O)N2C(=O)[C@@H](NC(=O)C(N)c3ccccc3)[C@H]2SC1 (some centres not stated),max response,[12],-9.32%
same,max response,[19],-2.36%
same,max response,[13],3%
same,outcome,[14],inactive
same,outcome,[15],inactive
same,Potency,[17],inactive
same,Potency,[18],inactive
NC(=O)N1c2ccccc2CC(=O)c2ccccc21,Potency,[1],inactive
same,Potency,[2],inactive
same,Potency,[3],inactive
same,Potency,[4],inactive
same,Potency,[5],inactive
same,Potency,[6],inactive
same,Potency,[7],inactive
same,Potency,[8],inactive
same,Potency,[9],inactive
same,Potency,[10],inactive
same,Potency,[11],inactive
same,max response,[12],1.16% and -4.89%
same,outcome,[13],inactive
same,max response,[14],-10.3% and 3.64%
same,outcome,[15],inactive
same,outcome,[16]; [21],inactive
same,outcome,[20]; [21],inactive
same,Potency,[17],inactive
COc1ncnc(NS(=O)(=O)c2ccc(N)cc2)c1OC,Potency,[1],inactive
same,Potency,[2],inactive
same,Potency,[3],inactive
same,Potency,[4],inactive
same,Potency,[5],inactive
same,Potency,[6],inactive
same,Potency,[7],inactive
same,Potency,[8],inactive
same,Potency,[9],inactive
same,Potency,[10],inactive
same,Potency,[11],inactive
same,max response,[13],-20.7%
same,outcome,[13],inactive
same,max response,[14],-15% and 8.7%
same,Potency,[15],16.6 µM (active)
same,max response,[15],-17.7%
same,outcome,[16]; [21],inactive
same,outcome,[20]; [21],inactive
same,Potency,[17],inactive
CCCCOc1ccc(CC(=O)NO)cc1,Potency,[1],1.58 µM (active)
same,Potency,[2],2 µM (active)
same,Potency,[3],1.41 µM (active)
same,Potency,[4],inactive
same,Potency,[6],inactive
same,Potency,[8],2.24 µM (active)
same,Potency,[10],3.16 µM (active)
same,Potency,[11],0.572 µM (active)
same,max response,[12],-23.3%
same,max response,[14],-6.89%
same,outcome,[14],inactive
same,Potency,[15],23.7 µM (active)
same,max response,[15],-7.85%
same,Potency,[17],inactive
same,Potency,[18],inactive
CCCCc1oc2ccc(NS(C)(=O)=O)cc2c1C(=O)c1ccc(OCCCN(CCCC)CCCC)cc1,Potency,[19],11.6 µM (active)
same,Potency,[13],23.7 µM (active)
same,Potency,[14],23.1 µM (active)
same,Potency,[15],9.44 µM (active)
same,Potency,[17],inactive
Cc1ccc(S(=O)(=O)N[C@@H](Cc2ccccc2)C(=O)CCl)cc1,max response,[12],-1.25%
same,outcome,[13],inactive
same,max response,[14],6.1%
same,outcome,[15],inactive
same,outcome,[16]; [21],inactive
same,Potency,[17],inactive
O=C(O)c1ccc(-n2nc(-c3ccccc3O)nc2-c2ccccc2O)cc1,max response,[13],2.92%
same,outcome,[13],inactive
same,outcome,[16]; [21],inactive
same,Potency,[17],inactive
same,Potency,[18],inactive
CC(C)(C#N)c1cc(Cn2cncn2)cc(C(C)(C)C#N)c1,Potency,[1],inactive
same,Potency,[2],inactive
same,Potency,[3],inactive
same,Potency,[4],inactive
same,Potency,[5],inactive
same,Potency,[6],inactive
same,Potency,[7],inactive
same,Potency,[8],inactive
same,Potency,[9],inactive
same,Potency,[10],inactive
same,Potency,[11],inactive
same,Potency,[17],inactive
CCCCCCNC(=O)n1cc(F)c(=O)[nH]c1=O,Potency,[3],10 µM (active)
same,Potency,[10],10 µM (active)
same,Potency,[11],4.78 µM (active)
same,max response,[13],-37.7%
same,max response,[14],-8.63% and -17%
same,Potency,[15],1.5 µM (active) and 3.72 µM (active)
same,Potency,[17],inactive
same,Potency,[18],inactive
NC(=O)c1cccnc1,Potency,[1],inactive
same,Potency,[2],inactive
same,Potency,[3],inactive
same,Potency,[4],inactive
same,Potency,[5],inactive
same,Potency,[6],inactive
same,Potency,[7],inactive
same,Potency,[8],inactive
same,Potency,[9],inactive
same,Potency,[10],inactive
same,Potency,[11],inactive
same,outcome,[16]; [21],inactive
same,outcome,[20]; [21],inactive
same,Potency,[17],inactive
same,Potency,[18],inactive
OCc1ccc(-c2nn(Cc3ccccc3)c3ccccc23)o1,outcome,[14],inactive
same,Potency,[17],inactive
same,Potency,[18],inactive
Cc1ncc([N+](=O)[O-])n1CCO,Potency,[1],inactive
same,Potency,[2],inactive
same,Potency,[3],inactive
same,Potency,[4],inactive
same,Potency,[5],inactive
same,Potency,[6],inactive
same,Potency,[7],inactive
same,Potency,[8],inactive
same,Potency,[9],inactive
same,Potency,[10],inactive
same,Potency,[11],inactive
COc1ccc2c(c1)c(CC(=O)OCC(=O)O)c(C)n2C(=O)c1ccc(Cl)cc1,max response,[12],-1.43% and 4.64%
same,max response,[13],-2.32% and -4.14%
same,max response,[14],-10.9% and 5.13%
same,max response,[15],-11.9% and 4.26%
same,outcome,[20]; [21],inactive
same,Potency,[17],inactive
CC(C)(C)C(=O)OCOP(=O)(COCCn1cnc2c(N)ncnc21)OCOC(=O)C(C)(C)C,Potency,[3],inactive
same,Potency,[6],inactive
same,Potency,[7],inactive
